Measured values reported in ChEMBL document CHEMBL3988442, “University of Dundee, Small-Polar-MMV Screening Library” (2021).
Hit rate of the full screen: of about 69,000 compounds, about 950 (1.4%) showed an effect of 50% or more. Only a selection was taken, and strong results are over-represented in it overall.

System: Mycobacterium tuberculosis
Experiment: Cornell M. t heat shock assay; note: in the data most compounds retested in dose-response had high values
Format: functional, organism-based
Parameters: dose or concentration left out as unconfirmed

| Structure (SMILES) | Percent Effect |
| --- | --- |
| Cn1nnc2c1C(COCc1cccnc1)CN(Cc1ccoc1)C2.O=C(O)C(F)(F)F.O=C(O)C(F)(F)F (centres undefined) | -46.31% |
| c1ccc(-c2nnc(CNCC3CCCN3c3cccnn3)o2)cc1 (centres undefined) | -22.96% |
| COCC1c2nnn(CC3CC3)c2CCN1C(=O)c1cc(C)[nH]c1C (centres undefined) | 70.57% |
| c1ccc(CCN2CCCC2c2ccnc(Nc3ncccn3)n2)cc1 (centres undefined) | 91.35% |
| O=C(O)C(F)(F)F.c1coc(CN2CCCn3c(nnc3Cn3cccn3)C2)c1 | -27.42% |
| Cn1cccc1CN1CCc2c(nc(-c3ccccn3)[nH]c2=O)C1 | 73.71% |
| CC(C)Cn1ccnc1CNC(=O)NC(C)c1nccs1 (centres undefined) | 55.14% |
| CCc1noc(CS(=O)(=O)Cc2ccccc2C)n1 | 31.56% |
| O=C(O)C(F)(F)F.O=C([C@H]1C[C@H]2OCC[C@H]2N(C(=O)c2ccncc2)C1)N1CCCC1 | -34.63% |
| COc1ccc(F)c(CN2CCCC3(CCN(S(C)(=O)=O)C3)C2)c1 (centres undefined) | -18.53% |
| O=C(O)C(F)(F)F.O=S(=O)(c1cccs1)N1CC[C@H](O)[C@@H]1Cc1ccncc1 | -2.198% |
| Cc1nccn1CCCn1cncc1-c1ccc2c(c1)CCC(C)N2C.Cl (centres undefined) | 8.681% |
| Cn1cc(CN2C[C@H](Oc3ncccc3F)[C@H]3OCCC[C@H]32)cn1.O=C(O)C(F)(F)F.O=C(O)C(F)(F)F.O=C(O)C(F)(F)F | -12.51% |
| COCCN1C(=O)C[C@H]2[C@H]1CCN2Cc1ccccc1.O=C(O)C(F)(F)F | 3.349% |
| COCCn1ccc2ccc(C(=O)N3CCN(C(C)=O)CC3)cc21 | 4.647% |
| Cc1ccc(CN2CCC[C@]3(C(=O)O)CN(C)C[C@@H]3C2)s1.O=C(O)C(F)(F)F.O=C(O)C(F)(F)F | 10.8% |
| O=C(O)C(F)(F)F.O=C(c1cccnc1)N1CCc2ncnc(C3CCOC3)c2CC1 (centres undefined) | 8.544% |
| CCOc1ncccc1NC(=O)c1sccc1C | 102.4% |
| Cc1ccc(CN2C[C@H]3C[C@H](C(=O)Nc4cccnc4)[C@@H](C2)O3)cc1 | 0.4433% |
| CN(C)c1nc(N)nc(CN2CCCC(c3ccccc3)CC2)n1 (centres undefined) | -13.13% |
| Cc1csc2ncc(-c3ccnc(N4CCC[C@@H]4CO)n3)c(=O)n12 | -11.68% |
| CO[C@H]1CCN(Cc2cccs2)[C@@H]2CN(Cc3ccncc3)C[C@H]12.O=C(O)C(F)(F)F.O=C(O)C(F)(F)F.O=C(O)C(F)(F)F | 0.7697% |

| Structure (SMILES) | Percent Effect |
| --- | --- |
| Cl.O=C(Nc1nc2c(s1)CNCC2)NC1CCCC1 | 102.9% |
| CN(C)C(=O)COC[C@@H]1CC[C@H]2[C@H](CCN2c2ccccn2)O1.O=C(O)C(F)(F)F | -1.761% |
| CCCc1cc(=O)[nH]c(-n2nc(C3CC3)cc2N)n1 | 101.7% |
| CCc1nc(N2CCCC(CCCOC)C2)c2cnn(C)c2n1 (centres undefined) | -4.574% |
| CC(c1cccc(-c2ncc(C#N)c(N)n2)c1)N(C)C (centres undefined) | -10.92% |
| O=C(O)C(F)(F)F.O=C(O)C(F)(F)F.c1ccc(CN2CCn3c(Cn4cncn4)cnc3C2)nc1 | 0.3776% |
| Cc1cn2c(n1)C(CNCC1=Cc3ccccc3OC1)CCC2 (centres undefined) | 28.86% |
| Cl.O=C(NC1CCCC1)C1(Cc2cc(C3CCOC3)no2)CCNCC1 (centres undefined) | 5.68% |
| CCC(C)Oc1ccc(CNCCc2c[nH]cn2)cc1Cl (centres undefined) | 101.9% |
| O=C(O)C(F)(F)F.O=C(O)C(F)(F)F.c1cncc(-c2ccc3c(c2)CCC32CCN(Cc3nccs3)CC2)c1 | 74.6% |
| FC(F)(F)c1ccc(-c2cc(NC3CCNCC3)nc3[nH]ccc23)nc1 | 16.27% |
| CC(C)N(C)Cc1cc(=O)n2c(n1)CN(S(=O)(=O)C1CC1)CCC2.O=C(O)C(F)(F)F | 3.887% |
| O=C(N1CCCO1)[C@@]12CCO[C@@H]1CCN(Cc1cccs1)C2.O=C(O)C(F)(F)F | -21.11% |
| Cl.c1cnc(Nc2cc(CCC3CCCNC3)ccn2)cn1 (centres undefined) | 5.615% |
| Cc1nc2c(C)cccc2cc1C(=O)N1CCC2(CC1)NCCNC2=O | -15.56% |
| O=C(O)C(F)(F)F.O=C(O)C(F)(F)F.O=C(O)C(F)(F)F.c1cncc(CN2CCC3(CC2)CC(c2cccnc2)CO3)c1 (centres undefined) | -27.59% |
| CC(C)C(=O)N1CCN(C(=O)c2cscn2)[C@H]2CS(=O)(=O)C[C@H]21 | 73.31% |
| O=C(NCC1CCOC1)Nc1ccc(OCC(F)(F)F)nc1 (centres undefined) | 3.959% |
| O=C(CCC1CCCO1)NS(=O)(=O)c1ccc(Cl)cc1 (centres undefined) | 2.708% |
| CC1N(C)C(=O)COC12CCN(Cc1nccs1)CC2.O=C(O)C(F)(F)F (centres undefined) | 2.077% |
| O=C(Cn1cccnc1=O)NC(Cc1cccs1)c1ccccn1 (centres undefined) | -7.839% |
| CNC(=O)COC1COC2(CCN(Cc3ccncc3F)CC2)C1.O=C(O)C(F)(F)F (centres undefined) | 44.76% |
